# Source: PubChem BioAssay AID463193 (University of Pittsburgh Molecular Library Screening Center, 2010)
# Screen size: about 190,000 compounds; about 1,900 (1%) were called active.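 How the source made its calls: active means percentage of spot-positive cells more than 3 SD above its plate mean, without a fluorescence outlier flag or 80% toxicity; inconclusive means no clear call, values can overlap the other calls; inactive means the rest.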 The sample as a whole holds a higher share of actives than the screen did.
# Experiment: autophagy modulators in MEF cells, primary screen, imaging, high-content, MEF GFP-LC3 (AID 463193);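 on % cells with GFP-LC3 spots: spot-positive cell cutoff set from DMSO-treated cells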;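 on toxicity: cell loss after 18 h compound exposure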
# Conditions: MEF GFP-LC3 puncta imaging, at 10 µM; % cells with GFP-LC3 spots: stronger effect = higher value; toxicity: measured here: cell loss, nuclei count
SMILES,% cells with GFP-LC3 spots,toxicity [%]
COc1ccc(NC(=S)NCC2CCN(c3ccc(OC)cc3)C2)cc1 (centres undefined),6.08% (inactive),8.9
Clc1cc(-c2ccc(/C=N/n3cnnc3)o2)ccc1Br,8.69% (inactive),20.9
O=C(Nc1cccc(F)c1)N1C2CCC1CC(O)(c1cccnc1)C2 (centres undefined),1.55% (inactive),2.7
CCOC(=O)N1CCN(C(=O)c2ccccc2N(Cc2ccccc2)S(=O)(=O)c2ccc(OC)cc2)CC1,19.1% (inactive),5.8
CCOC12CC(C)(C)CC(C)(CC3=C1C(=O)CC(C)(C)C3)C2 (centres undefined),4.26% (inactive),3.51
CC1=CC(C)(C)Nc2ccc(OC(=O)CN3C(=O)C4CCCCC4C3=O)cc21 (centres undefined),8.28% (inactive),24.4
CCCCn1c(N)c(N2CCOCC2)c(=O)n(CC(=O)NCCc2ccccc2)c1=O,1.7% (inactive),10.6
CCOc1ccc(CN2CCN(Cc3ccc(C)o3)CC2CCO)cc1 (centres undefined),0.14% (inactive),-9.23
CCc1nn(-c2cc(Oc3cccc4ccccc34)nc(-c3ccccc3)n2)c(N)c1C#N,19.2% (active),-18
COc1ccc(NC(=O)COC(=O)c2ccncc2)c(OC)c1,4.41% (inactive),21.4
COc1ccc(N2CCN(c3ccc([N+](=O)[O-])nc3)CC2)cc1,7.77% (inactive),4.08
O=C(NC1CCCCC1)C1CCCN(S(=O)(=O)c2ccc(Br)s2)C1 (centres undefined),0.705% (inactive),2.95
COc1cccc2sc(Nc3nc(C)c(C(C)=O)s3)nc12,21.8% (active),46.9
COc1ccc(NC(=O)N2CCC(Cc3ccccc3)CC2)cc1,5.76% (inactive),-6.26
CCOC(=O)CSc1nc2c(sc(=S)n2CCc2ccccc2)c(=O)n1Cc1ccco1,25.9% (inactive),36.2
CCOC(=O)C1CCCN(C(=O)C2CCN(c3nnc(-n4cccc4)s3)CC2)C1 (centres undefined),15.3% (active),6.19
Cc1ccc(S(=O)(=O)C(C#N)c2nc3ccccc3nc2N2CCCC2)cc1C (centres undefined),8.97% (inactive),-8.37
O=C(Nc1ccccc1C(=O)N1CCOCC1)c1ccc(Cl)cc1,1.74% (inactive),11.5
O=C(/C=C/c1cn(-c2ccccc2)nc1-c1ccc2c(c1)OCCO2)NCCCN1CCOCC1,1.77% (inactive),-8.43
COc1ccc(C(c2nnnn2Cc2cccs2)N2CCN(c3ccccc3)CC2)cc1OC (centres undefined),10.1% (active),46.3
Cc1ccccc1CN1C[C@@H]2C[C@@H](c3cn(C)nc3-c3ccccc3)N3CCC[C@@]23C1=O,0.136% (inactive),-5.59
CCOC(=O)N1CCN(S(=O)(=O)c2ccc(C(=O)Nc3ccc(F)cc3F)cc2)CC1,13.1% (active),35.6
CC1(C)C2CCC1(C)C(OC(=O)c1ccc(O)cc1)C2 (centres undefined),19.1% (inactive),2.39
CCN(CC)S(=O)(=O)c1cc([N+](=O)[O-])ccc1N=Nc1c(O)n(C)c2ccccc12,39.2% (active),2.86
O=C(CCn1c(SCC(=O)c2ccccc2)nc2ccccc2c1=O)NCc1ccc(F)cc1,5.36% (inactive),4.33
O=[N+]([O-])/C(N=Nc1ccccc1)=N\Nc1ccccc1,16.1% (inactive),8.32

SMILES,% cells with GFP-LC3 spots,toxicity [%]
O=C(CN1C(=O)NC2(CCCC2)C1=O)NCC1CCCO1 (centres undefined),11.1% (inactive),7.52
COc1ccccc1Nc1ncnc2c1oc1ccccc12,5.61% (inactive),1.55
Cc1cn(C)c(=O)n(C)c1=O,8.58% (inactive),10.3
CN(c1ccccc1)S(=O)(=O)c1cc(C(=O)OCC(=O)N2CCN(C(=O)c3ccco3)CC2)ccc1Cl,11.3% (active),-3.57
COc1ccc(-c2nc(N)sc2C2(O)C(=O)Nc3c(Br)cc(F)cc32)cc1OC (centres undefined),1.66% (inactive),-1.9
CCN(CC)S(=O)(=O)c1cc([N+](=O)[O-])ccc1NNC(=O)Nc1ccccc1,2.34% (inactive),-10.5
Cc1ccc(/C=C/C(=O)Nc2ccc([N+](=O)[O-])c(NC(=O)/C=C/c3ccc(C)o3)c2)o1,55.6% (active),0.679
COc1ccccc1C1CC(=O)n2c(nc(-c3ccccc3)c2-c2ccccc2)S1 (centres undefined),3.32% (inactive),1.28
Cc1ccc(NC2=C(Cl)C(=O)OC2OC(=O)c2ccccc2C)cc1 (centres undefined),9.77% (inactive),12.9
O=C(NC(Nc1nc2ccc([N+](=O)[O-])cc2s1)(C(F)(F)F)C(F)(F)F)c1ccccc1,31.8% (active),57.9
CC(=O)N/N=C(\C)c1ccc(Br)cc1Br,20.7% (inactive),2.43
O=C(CCN1C(=O)C2C3C=CC(C3)C2C1=O)Oc1ccc2ccccc2c1 (centres undefined),11.3% (inactive),19.4
N=c1c2c(-c3ccccc3)c(-c3ccccc3)oc2ncn1Cc1ccco1,5.09% (inactive),-0.176
CN=c1scc(-c2cc(OC)ccc2OC)n1/N=C/c1c(C)[nH]c2ccccc12,8.49% (inactive),3.61
OCC1(CCc2ccccc2)CCN(Cc2ccc3nsnc3c2)CC1,0.559% (inactive),0.377
Cc1c(Br)c([N+](=O)[O-])nn1CC(=O)N1CCN(Cc2ccccc2)CC1,3.58% (inactive),7.29
CCOC(=O)c1c(NC(=O)Cn2nc(C(F)(F)F)cc2C)sc2c1CCC2,7.63% (inactive),0.444
CCN1C(=O)/C(=C\N2CCOCC2)SC1=S,5.71% (inactive),-3.29
O=C(CN1C(=O)C2C3CCC(C3)C2C1=O)Oc1ccc2ccccc2c1 (centres undefined),18.4% (active),-20.7
COc1cccc(NC(=S)N(CCc2c(C)[nH]c3ccccc23)Cc2ccco2)c1,9.78% (inactive),16.6
CC(Sc1nc2ccccc2c(=O)n1Cc1ccco1)C(=O)c1ccccc1 (centres undefined),11.8% (inactive),-5.88
CC(Oc1cccc(NC(=O)c2cccs2)c1)C(=O)c1ccccc1 (centres undefined),9.23% (inactive),21.1
COc1ccc(-c2[nH]ncc2CN(C)Cc2cccnc2)c(F)c1,3.28% (inactive),15.9
CCCc1[nH]nc2c1C(C1CC=CCC1)C(C#N)=C(N)O2 (centres undefined),8.01% (inactive),13
Cn1c(=O)c([N+](=O)[O-])c(Oc2ccccc2)c2ccccc21,0.277% (inactive),-4.02
Cc1ccc(OCc2n[nH]c(=S)n2-c2ccccc2)cc1,4.42% (inactive),-18.6
